Experimental findings from the supplement of paper PMC8975748 are described below.

Where a name gives a salt, the structure may show the parent alone.

The assay has as its system Saccharomyces cerevisiae BY4741 SeMeCo community. The experiment in a line: z-score of subpopulation abundance vs DMSO median, subpopulation auxotrophic for M; higher = larger share of this subpopulation than in DMSO controls. The following applies: 10 µM; 24 h; SM minimal medium; subpopulation (auxotrophy): M. The protocol:
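Fluorescent four-plasmid SeMeCo (self-establishing metabolically cooperating S. cerevisiae BY4741 community; plasmids pH-mRuby2, pL-mWasabi, pU-eCFP, pM-TagRFP657) was grown 24 h in minimal SM medium with each Selleck FDA-approved drug at 10 µM in 384-well plates. Cells were fixed and imaged by high-content confocal microscopy. For each auxotrophic subpopulation (and the prototroph), a z-score gives the deviation from the DMSO vehicle-control population median.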
As for `CC(NC(C)(C)C)C(=O)c1cccc(Cl)c1` (stereo not given) [Amfebutamone (Bupropion) HCl], the “z-score of subpopulation abundance” value is 0.97.

Regarding `Cn1cc(C2=C(c3cn(C4CCN(Cc5ccccn5)CC4)c4ccccc34)C(=O)NC2=O)c2ccccc21`, the “z-score of subpopulation abundance” value was -1.26.

With `COc1cc2c(cc1OC)C1CC(=O)C(CC(C)C)CN1CC2` (stereo not given) [Tetrabenazine (Xenazine)], the “z-score of subpopulation abundance” value stood at 0.98.

Take `C[C@@H]1O[C@@H](O[C@H]2C[C@@H](O)[C@]3(CO)[C@H]4[C@H](O)C[C@]5(C)[C@@H](C6=CC(=O)OC6)CC[C@]5(O)[C@@H]4CC[C@]3(O)C2)[C@H](O)[C@H](O)[C@H]1O` [Ouabain]: the “z-score of subpopulation abundance” value is -0.73.

On to `CN[C@@H]1[C@@H](O)[C@@H](O[C@@H]2[C@@H](O)[C@H](O[C@H]3O[C@H](CN)CC[C@H]3N)[C@@H](N)C[C@H]2N)OC[C@]1(C)O.CN[C@@H]1[C@@H](O)[C@@H](O[C@@H]2[C@@H](O)[C@H](O[C@H]3O[C@H]([C@@H](C)N)CC[C@H]3N)[C@@H](N)C[C@H]2N)OC[C@]1(C)O.CN[C@@H]1[C@@H](O)[C@@H](O[C@@H]2[C@@H](O)[C@H](O[C@H]3O[C@H]([C@@H](C)NC)CC[C@H]3N)[C@@H](N)C[C@H]2N)OC[C@]1(C)O` [Gentamicin Sulfate], for which the “z-score of subpopulation abundance” value is -0.59.

Consider `COc1ccc2[nH]cc(CCN)c2c1` [5-Methoxytryptamine], for which the “z-score of subpopulation abundance” value amounted to 0.64.

On to `COc1ccc2c3c([nH]c2c1)C(C)=NCC3` [Harmaline], for which the “z-score of subpopulation abundance” value turned out to be 5.54.

Turning to `CC[C@H]1[C@@H]2C[C@H]3[C@@H]4N(C)c5ccccc5[C@]45C[C@@H]([C@@H]2[C@H]5O)N3[C@@H]1O` [Ajmaline], the “z-score of subpopulation abundance” value is 0.82.

With `CN1[C@@H]2CC[C@H]1C[C@@H](OC(=O)C(CO)c1ccccc1)C2` (stereo not given in full) [Atropine sulfate monohydrate], the “z-score of subpopulation abundance” value was -0.25.

As to `CN(C)[C@@H]1C(=O)C(C(N)=O)=C(O)[C@@]2(O)C(=O)C3=C(O)c4c(O)cccc4[C@@](C)(O)[C@H]3C[C@@H]12` [Tetracycline HCl], the “z-score of subpopulation abundance” value was -0.05.

Consider `CNC1CC(N)C(O)C(OC2OC(CO)C(O)C3OC4(OC(C(N)CO)C(O)C(O)C4O)OC23)C1O` (stereo not given) [Hygromycin B], for which the “z-score of subpopulation abundance” value is -0.9.

Turning to `C[N+](C)(C)CCCCCCCCCC[N+](C)(C)C` [Decamethonium Bromide], the “z-score of subpopulation abundance” value was -0.44.

`CN[C@@H]1[C@@H](O)[C@@H](O[C@@H]2[C@@H](O)[C@H](O[C@H]3O[C@H]([C@@H](C)O)[C@@H](O)[C@H](O)[C@H]3N)[C@@H](N)C[C@H]2N)OC[C@]1(C)O` [Geneticin (G418 Sulfate)]: the “z-score of subpopulation abundance” value is -0.27.

Turning to `COc1ccc2c(c1)[C@]13CCCC[C@@H]1[C@H](C2)N(C)CC3` [Dextromethorphan hydrobromide hydrate], the “z-score of subpopulation abundance” value stood at 0.1.

As to `Oc1cccc2cccnc12` [8-Hydroxyquinoline], the “z-score of subpopulation abundance” value came out at 1.04.

As for `CC[C@@]1(O)C(=O)OCc2c1cc1n(c2=O)Cc2cc3ccccc3nc2-1` [Camptothecin], the “z-score of subpopulation abundance” value turned out to be 1.3.

As to `CC[C@@H](C(N)=O)N1CCCC1=O` [Levetiracetam], the “z-score of subpopulation abundance” value was found to be 0.08.

With `CN1[C@@H]2CC[C@H]1C[C@@H](OC(=O)[C@H](CO)c1ccccc1)C2` [Hyoscyamine], the “z-score of subpopulation abundance” value is -0.65.

Consider `Cc1cc(C(C#N)c2ccc(Cl)cc2)c(Cl)cc1NC(=O)c1cc(I)cc(I)c1O` (stereo not given) [Closantel], for which the “z-score of subpopulation abundance” value is 1.17.

In the case of `CC[N+](C)(CC)CCOC(=O)C(O)(c1ccccc1)c1ccccc1` [Methylbenactyzine Bromide], the “z-score of subpopulation abundance” value worked out at 0.22.

Consider `CN1[C@@H]2C[C@@H](OC(=O)[C@H](CO)c3ccccc3)C[C@H]1[C@@H]1O[C@@H]12` [Scopolamine HBr], for which the “z-score of subpopulation abundance” value was -0.04.

With `O=[N+]([O-])C(Br)(CO)CO` [Bronopol], the “z-score of subpopulation abundance” value amounted to 0.51.

As to `Nc1nc(N)nc(NC2CC2)n1` [Cyromazine], the “z-score of subpopulation abundance” value is 0.95.

For the molecule `CN(C)[C@@H]1C(=O)C(C(N)=O)=C(O)[C@@]2(O)C(=O)C3=C(O)c4c(O)cccc4[C@@](C)(O)[C@H]3[C@H](O)[C@@H]12` [Oxytetracycline (Terramycin)], the “z-score of subpopulation abundance” value was -0.79.

`CC(C)N(CCC(C(N)=O)(c1ccccc1)c1ccccn1)C(C)C` (stereo not given) [Disopyramide]: the “z-score of subpopulation abundance” value is -0.53.

Turning to `C[C@H]1O[C@H](O[C@H]2[C@H](O)[C@@H](O)[C@@H](O)[C@H](O)[C@@H]2O)[C@@H](N)C[C@@H]1NC(=N)C(=O)O` [Kasugamycin hydrochloride], the “z-score of subpopulation abundance” value is -0.97.

Consider `COc1ccc(C=O)cc1` [p-Anisaldehyde], for which the “z-score of subpopulation abundance” value is -1.36.

As for `C#C[C@]1(O)C=C[C@H]2[C@@H]3CCC4=CC(=O)CC[C@@H]4[C@H]3CC[C@@]21CC` [Gestodene], the “z-score of subpopulation abundance” value came to 0.43.

Turning to `CN(C)C(=O)Oc1ccc[n+](C)c1` [Pyridostigmine Bromide], the “z-score of subpopulation abundance” value was 0.47.

Regarding `C=CN1CCCC1=O.II` [Povidone iodine], the “z-score of subpopulation abundance” value was -0.79.

Take `CC[C@H]1CN2CC[C@]3(C(=O)Nc4ccccc43)[C@@H]2C[C@@H]1/C(=C\OC)C(=O)OC` [Rhynchophylline]: the “z-score of subpopulation abundance” value was -0.68.

For `CCN(C)C(=O)Oc1cccc([C@H](C)N(C)C)c1` [Rivastigmine], the “z-score of subpopulation abundance” value stood at 1.32.

As for `N[C@@H]1C[C@H]1c1ccccc1` [Tranylcypromine (2-PCPA) HCl], the “z-score of subpopulation abundance” value was -0.13.

Turning to `CC(C)(O)C(Cl)(Cl)Cl` [Chlorobutanol], the “z-score of subpopulation abundance” value was found to be 0.1.

As to `CCN1CC2(OC(=O)c3ccccc3NC(C)=O)CCC(OC)C34C1C(CC23)C1(O)CC(OC)C2CC4C1(O)C2OC` (stereo not given) [Lappaconitine], the “z-score of subpopulation abundance” value was 0.06.

Regarding `C=CCN1C[C@H](C(=O)N(CCCN(C)C)C(=O)NCC)C[C@@H]2c3cccc4[nH]cc(c34)C[C@H]21` [Cabergoline], the “z-score of subpopulation abundance” value was -0.27.

For `N#Cc1nn(-c2c(Cl)cc(C(F)(F)F)cc2Cl)c(N)c1[S+]([O-])C(F)(F)F` (stereo not given) [Fipronil], the “z-score of subpopulation abundance” value is -1.13.

Take `C=CC[C@]1(O)CC[C@H]2[C@@H]3CCC4=CC(=O)CCC4=C3C=C[C@@]21C` [Altrenogest]: the “z-score of subpopulation abundance” value came to 0.62.

`CN1[C@@H]2C[C@@H](OC(=O)[C@H](CO)c3ccccc3)C[C@H]1[C@@H]1O[C@@H]12` [Scopolamine HBr trihydrate]: the “z-score of subpopulation abundance” value is -0.97.

Turning to `CN1c2ccccc2C(NCCCCCCC(=O)O)c2ccc(Cl)cc2S1(=O)=O` (stereo not given) [Tianeptine sodium], the “z-score of subpopulation abundance” value was 0.9.
